Measured values as given in the antibiotic and cytotoxicity screens of Wong et al. (2023).
Screen size: about 39,000 compounds; about 1,500 (3.8%) were called active. The list comes from a sample in which actives are over-represented; it also holds similar structures and randomly drawn compounds.

Tested on: HSkMC (human skeletal muscle cells)
Assay: cytotoxicity call (relative viability < 0.9)
Details: 10 µM

| Structure (SMILES) | cytotoxicity call |
| --- | --- |
| C[C@@H]1CN([C@@H](C)CO)C(=O)c2cccc(N(C)C)c2O[C@H]1CN(C)S(=O)(=O)c1ccc(Cl)cc1 | inactive |
| COc1ccc(NC(=O)Nc2ccc3c(c2)C(=O)N([C@@H](C)CO)C[C@H](C)[C@H](CN(C)Cc2ccc4c(c2)OCO4)OCCCC[C@@H](C)O3)cc1 | inactive |
| C[C@@H]1CN([C@H](C)CO)C(=O)c2cc(NC(=O)NC3CCCCC3)ccc2O[C@H]1CN(C)C(=O)Nc1cccc2ccccc12 | inactive |
| CN(C)Cc1cn(CC[C@@H]2CC[C@H](N)[C@H](CO)O2)nn1 | inactive |
| NCc1ccccc1-c1ccsc1 | inactive |
| CN1C(=O)c2cc(NC(=O)c3cnccn3)ccc2OC[C@H]2O[C@@H](CC(=O)N[C@@H]3CCN(Cc4ccccc4)C3)CC[C@@H]21 | inactive |
| C[C@@H]1CN([C@@H](C)CO)C(=O)c2cc(NC(=O)Cc3cn(C)c4ccccc34)ccc2O[C@@H]1CN(C)Cc1ccc(C(F)(F)F)cc1 | inactive |
| C[C@@H]1CCCCO[C@@H](CN(C)C(=O)Nc2ccccc2)[C@@H](C)CN([C@H](C)CO)C(=O)c2cc(NS(=O)(=O)c3ccccc3)ccc2O1 | inactive |
| C[C@@H]1CN([C@H](C)CO)C(=O)c2cc(NC(=O)c3ccncc3)ccc2O[C@@H](C)CCCCO[C@H]1CN(C)C(=O)Nc1cccc2ccccc12 | active |
| C=CCN1C(=O)[C@]2(O[C@H](CCO)[C@@H]([Si](C)(C)c3ccc(OC)cc3)[C@@H]2C)c2cc(N(C=O)c3ccccc3)ccc21 | active |
| COc1ccc(CC2c3cc(OC)c(OC)cc3CC[N+]2(C)CCC(=O)OCCCCCOC(=O)CC[N+]2(C)CCc3cc(OC)c(OC)cc3C2Cc2ccc(OC)c(OC)c2)cc1OC.O=S(=O)([O-])c1ccccc1.O=S(=O)([O-])c1ccccc1 (stereo unspecified) | inactive |
| COc1ccc(S(=O)(=O)Nc2ccc3c(c2)C(=O)N([C@@H](C)CO)C[C@@H](C)[C@@H](CN(C)Cc2ccc(Cl)c(Cl)c2)O3)cc1 | active |
| COc1cccc(-c2cn(CC[C@H]3CC[C@H](NC(=O)CN(C)C)[C@H](CO)O3)nn2)c1 | inactive |
| C[C@H](CO)N1C[C@H](C)[C@H](CN(C)CC2CCOCC2)Oc2ncc(C#CCc3ccccc3)cc2C1=O | inactive |
| C[C@H]1CN([C@@H](C)CO)C(=O)Cc2cc(NC(=O)Nc3ccc4c(c3)OCO4)ccc2O[C@H]1CN(C)Cc1ccc(Cl)c(Cl)c1 | active |
| C[C@H](CO)N1C[C@H](C)[C@@H](CN(C)S(=O)(=O)c2cn(C)cn2)Oc2ccc(NC(=O)C3CCCCC3)cc2CC1=O | inactive |
| O=C(C[C@@H]1C[C@H]2c3cc(NC(=O)C4CCOCC4)ccc3O[C@H]2[C@@H](CO)O1)NCc1cc(F)ccc1F | inactive |
| C[C@@H]1CN([C@H](C)CO)C(=O)Cc2cc(NC(=O)Cc3cn(C)c4ccccc34)ccc2O[C@@H]1CN(C)Cc1ccc(C(=O)Nc2ccccc2N)cc1 | inactive |
| C[C@H](CO)N1C[C@H](C)[C@@H](CN(C)S(C)(=O)=O)Oc2ccc(NC(=O)Nc3ccccc3)cc2CC1=O | inactive |
| C[C@H]1CN([C@@H](C)CO)S(=O)(=O)c2ccc(C#CCC3CCCC3)cc2O[C@@H]1CN(C)C(=O)c1cnccn1 | inactive |

| Structure (SMILES) | cytotoxicity call |
| --- | --- |
| C[C@H]1CN([C@@H](C)CO)C(=O)Cc2cc(NC(=O)Nc3cccc4ccccc34)ccc2O[C@H]1CN(C)Cc1ccc(C(F)(F)F)cc1 | active |
| C[C@@H]1CN([C@H](C)CO)C(=O)Cc2cc(NS(=O)(=O)c3ccc(Cl)cc3)ccc2O[C@H]1CN(C)Cc1ccc(-c2ccccc2)cc1 | active |
| COc1ccc(NC(=O)Nc2ccc3c(c2)C(=O)N([C@@H](C)CO)C[C@H](C)[C@@H](CN(C)CC2CCCCC2)O3)cc1 | inactive |
| Cc1noc(C)c1CC(=O)N1CCCC[C@@H]1CCOc1cccc(CN(C)Cc2cccc3cccnc23)c1 | inactive |
| CNC[C@@H]1OCCCC[C@H](C)Oc2ccc(NS(=O)(=O)c3cn(C)cn3)cc2C(=O)N([C@@H](C)CO)C[C@H]1C | inactive |
| C[C@H]1CN([C@@H](C)CO)C(=O)c2cccc(NC(=O)CCCCCC(=O)Nc3ccccc3N)c2O[C@H]1CN(C)Cc1ccc(Cl)c(Cl)c1 | active |
| C[C@H](CO)N1C[C@H](C)[C@H](CN(C)Cc2ccc(Cl)c(Cl)c2)Oc2c(NC(=O)Nc3ccccc3)cccc2C1=O | inactive |
| CC(C)NC(=O)Nc1ccc2c(c1)C(=O)N([C@@H](C)CO)C[C@@H](C)[C@H](CN(C)S(=O)(=O)c1cn(C)cn1)OCCCC[C@H](C)O2 | inactive |
| O=C(O)[C@H](O)c1ccc(F)cc1 | inactive |
| CN(C)CCCCNC(=O)[C@H]1C[C@H]2C(=O)N3CCC[C@H]3C(=O)N2[C@H]1c1cccc(OCCO)c1 | inactive |
| Cn1nc(Cn2ccnc2)c2c1CN(CCO)C2 | inactive |
| CN(C)CCCC1(c2ccc(F)cc2)OCc2cc(C#N)ccc21.O=C(O)C(=O)O (stereo unspecified) | inactive |
| C[C@@H]1CCCCO[C@H](CN(C)Cc2ccc(Cl)c(Cl)c2)[C@@H](C)CN([C@@H](C)CO)C(=O)c2cc(NC(=O)NC3CCCCC3)ccc2O1 | active |
| COc1ccc2occ(C(C)=O)c2c1 | inactive |
| C[C@H]1CN([C@@H](C)CO)C(=O)c2cccc(NC(=O)Nc3ccc4c(c3)OCO4)c2O[C@H]1CN(C)S(C)(=O)=O | inactive |
| C[C@H](CO)N1C[C@H](C)[C@@H](CN(C)Cc2ccc(Cl)c(Cl)c2)Oc2c(NC(=O)Nc3ccc(C(F)(F)F)cc3)cccc2C1=O | active |
| C[C@@H]1CN([C@@H](C)CO)C(=O)Cc2cc(NC(=O)NC3CCCCC3)ccc2O[C@@H]1CN(C)Cc1ccc(Cl)c(Cl)c1 | inactive |
| C[C@H]1CN([C@@H](C)CO)C(=O)c2cccc(NC(=O)Nc3cccc4ccccc34)c2O[C@@H]1CN(C)S(=O)(=O)c1ccc(Cl)cc1 | inactive |
| COc1ccc(NC(=O)Nc2cccc3c2O[C@@H](CN(C)Cc2ccc(C(F)(F)F)cc2)[C@@H](C)CN([C@H](C)CO)C3=O)cc1 | inactive |
| O=C(C[C@H]1CC[C@H]2[C@@H](COC[C@@H](O)CN2S(=O)(=O)c2ccc(Oc3ccccc3)cc2)O1)NCCN1CCCCC1 | inactive |
